Shown are actives, neighbours in structure and some others; about 4.1% of the full set was active somewhere.
ssDAF-12 act = S. stercoralis DAF-12 activation, primary screen; HEK293 ssDAF-12/GRIP1 lit1-tk-luc reporter, luminescence; % of 3 µM dafachronic acid response; activation, % at 6.8 µM; 370,000 compounds, 1% hits;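 active = activation above the mean over all tested compounds plus 3 SD, cut at about 0.9% in these data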;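 also: 0% = DMSO-only wells and 100% = 3 µM delta7-dafachronic acid wells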
DAX1 inh-1 = NR0B1 (DAX1) inhibition. 340,000 compounds, 0.99% hits. HEK293 Gal4-DAX1 luciferase reporter, luminescence. inhibition, % at 6.75 µM. P51843;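 active = inhibition above the mean over all tested compounds plus 3 SD, cut at about 4.2% in these data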;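 also: 0% = DAX1-transfected cells with DMSO and 100% = empty-vector control cells with DMSO; inhibition shows as a rise in luminescence from relieved DAX1 repression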
Target sequence (P51843 207-470 limits assumed): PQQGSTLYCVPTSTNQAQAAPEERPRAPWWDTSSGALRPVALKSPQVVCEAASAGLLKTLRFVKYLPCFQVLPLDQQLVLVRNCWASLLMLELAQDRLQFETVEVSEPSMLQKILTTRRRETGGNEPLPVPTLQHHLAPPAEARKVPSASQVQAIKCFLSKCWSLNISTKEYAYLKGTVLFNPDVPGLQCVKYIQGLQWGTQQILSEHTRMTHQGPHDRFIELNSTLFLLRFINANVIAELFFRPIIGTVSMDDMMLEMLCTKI
hgDAF-12 ag = agonists of H. glycines DAF-12 nuclear receptor; HEK293 GAL4-hgDAF12 UAS-luciferase reporter, agonist luminescence; normalized to butyrate control; activation, % at 6.8 µM; 370,000 compounds, 1.8% hits; AID 687014;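 active = activation above a cutoff set at the mean of all screened compounds plus 3 SD, cut at about 10% in these data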;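 also: 0% = DMSO wells and 100% = sodium butyrate wells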
hcDAF12 agonist = activates DAF-12 receptor from parasite H. contortus; HEK293 hcDAF-12 lit1-tk-luc reporter, luminescence; 0% DMSO, 100% Δ7-dafachronic acid; activation, % at 6.8 µM; 370,000 compounds, 1.4% hits; AID 652067;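 active = activation above the mean of all tested compounds plus 3 SD, cut at about 5.5% in these data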;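 also: 100% = response to 3 µM Δ7-dafachronic acid high control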
DAX1 inh-2 = blocks DAX1 repression of SF-1 activated StAR promoter | 370,000 compounds, 1.1% hits | inhibition, % at 6.8 µM | HEK293T StAR-luciferase reporter, SF-1/DAX-1 repression relief;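 active = inhibition above the mean over all tested compounds plus 3 SD, cut at about 3.6% in these data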;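 also: 0% = DAX-1 cells with DMSO and 100% = cells lacking DAX-1 with DMSO; higher inhibition means more luminescence from relief of DAX-1 repression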
LXRb hcDAF ctr = LXR-beta agonism as hcDAF-12 counter-screen; shares compounds with hcDAF12 agonist; HEK293 Gal4-LXR tk-luc reporter, luminescence, 24 h; normalized: DMSO 0%, positive control 100%; activation, % at 6.8 µM; 3,400 tested, under 10 active; AID 743027;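 active = mean percent activation of the reporter above a cutoff set as the average over tested compounds plus their standard deviation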
Target sequence (P55055 whole entry, looked up, the tested form may be a part): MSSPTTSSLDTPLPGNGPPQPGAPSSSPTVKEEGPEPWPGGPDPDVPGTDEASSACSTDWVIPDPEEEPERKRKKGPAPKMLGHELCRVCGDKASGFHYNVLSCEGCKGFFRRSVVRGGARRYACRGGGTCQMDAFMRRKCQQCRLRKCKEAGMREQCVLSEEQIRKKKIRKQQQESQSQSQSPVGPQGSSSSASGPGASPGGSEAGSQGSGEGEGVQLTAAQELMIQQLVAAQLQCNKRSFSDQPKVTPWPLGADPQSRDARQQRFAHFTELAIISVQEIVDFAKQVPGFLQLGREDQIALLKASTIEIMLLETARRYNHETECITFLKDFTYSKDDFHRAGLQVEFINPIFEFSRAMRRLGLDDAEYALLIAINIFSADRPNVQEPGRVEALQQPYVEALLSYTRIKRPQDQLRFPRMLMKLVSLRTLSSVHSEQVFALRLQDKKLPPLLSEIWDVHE
hcDAF12 ag = hcDAF-12 agonism, confirmation assay; shares compounds with hcDAF12 agonist; HEK293 hcDAF-12 lit1-tk-luc reporter, luminescence; % of Δ7-dafachronic acid response; activation, % at 6.8 µM; 3,400 compounds, 61% hits; AID 743032;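 active = mean activation across triplicate tests above the threshold derived from the earlier primary screen, cut at about 5.5% in these data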;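 also: 0% = DMSO only wells and 100% = 3 µM Δ7-dafachronic acid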
Starred values were filed as active, the others as inactive.

`Cn1c(CNc2ccc(Cl)cc2)nc2ccccc21` gave ssDAF-12 act 2.9*, DAX1 inh-1 2.0, hgDAF-12 ag 12.7*, hcDAF12 agonist 16.2*, DAX1 inh-2 4.3*, LXRb hcDAF ctr 1.0 and hcDAF12 ag 11.1*.
`Cc1ccc(Sc2ccc(CN3CCCC3)cc2[N+](=O)[O-])cc1` gave ssDAF-12 act -1.6, DAX1 inh-1 -0.4, hgDAF-12 ag -0.8, hcDAF12 agonist 0.5 and DAX1 inh-2 -1.0.
CC(=O)NNc1ncnc2ccccc12 was read as ssDAF-12 act 0.8, DAX1 inh-1 8.7*, hgDAF-12 ag 5.1, hcDAF12 agonist 10.0*, DAX1 inh-2 0.9, LXRb hcDAF ctr -0.2 and hcDAF12 ag 3.7.
For Cc1ccc(-n2c(Cc3cccs3)nnc2SCc2ccc([N+](=O)[O-])cc2)cc1 the results were ssDAF-12 act -2.2, hgDAF-12 ag -3.0, hcDAF12 agonist -3.0 and DAX1 inh-2 -0.6.
`CCOC(=O)C1(C)CCCN1C(=O)c1ccccc1F` (configuration not stated) gave ssDAF-12 act -0.5, hgDAF-12 ag 2.4, hcDAF12 agonist 7.1*, DAX1 inh-2 0.0, LXRb hcDAF ctr -0.4 and hcDAF12 ag 0.2.
Nc1[nH]c(C(=O)c2ccccc2)c(-c2ccccc2Br)c1C(=O)NCCc1ccc(Cl)cc1Cl was read as ssDAF-12 act -1.0, hgDAF-12 ag 2.3, hcDAF12 agonist 0.3 and DAX1 inh-2 1.0.
Screening Cn1cc([C@]2(O)C(=O)Nc3c(F)cccc32)c2ccccc21 returned ssDAF-12 act 0.3, hgDAF-12 ag -2.1, hcDAF12 agonist 1.8 and DAX1 inh-2 0.2.
Brc1ccc(-c2nc(-c3ccccn3)no2)o1 was read as ssDAF-12 act -0.1, DAX1 inh-1 -2.9, hgDAF-12 ag 5.4, hcDAF12 agonist 8.0*, DAX1 inh-2 0.7, LXRb hcDAF ctr 1.2 and hcDAF12 ag 10.8*.
CCCCNc1nc2c(S(=O)(=O)c3ccccc3)nnn2c2ccccc12 was read as ssDAF-12 act -0.6, DAX1 inh-1 -0.1, hgDAF-12 ag 1.6, hcDAF12 agonist 2.7 and DAX1 inh-2 0.9.
`O=C(Nc1ccccc1)Nc1cccc2nsnc12` gave ssDAF-12 act 2.3*, DAX1 inh-1 2.5, hgDAF-12 ag 8.8, hcDAF12 agonist 8.9*, DAX1 inh-2 3.0, LXRb hcDAF ctr 1.2 and hcDAF12 ag 12.2*.
`Cc1nc2cc(-c3ccc(Cl)cc3)nn2c(NCCN(C)C)c1C` gave ssDAF-12 act 1.5*, DAX1 inh-1 1.8, hgDAF-12 ag 5.5, hcDAF12 agonist 12.6*, DAX1 inh-2 1.5, LXRb hcDAF ctr 0.3 and hcDAF12 ag 7.5*.
`COc1ccc(NC(=O)Nc2nc3ccccc3s2)cc1` gave ssDAF-12 act 0.5, DAX1 inh-1 2.3, hgDAF-12 ag 11.2*, hcDAF12 agonist 7.1*, DAX1 inh-2 2.2, LXRb hcDAF ctr 0.7 and hcDAF12 ag 1.8.
`O=C(NCc1ccccc1)C1(C(=O)C2CC2)CC(c2ccccc2C(F)(F)F)=NO1` (configuration not stated) gave ssDAF-12 act -2.0, hgDAF-12 ag 1.3, hcDAF12 agonist 2.2 and DAX1 inh-2 -0.1.
For COCCNC(=O)C1(C)CCCN(C(=O)c2ccco2)C1 (configuration not stated) the results were ssDAF-12 act -0.6, hgDAF-12 ag 1.9, hcDAF12 agonist 0.8 and DAX1 inh-2 -0.2.
Screening O=C(Nc1ccccc1)n1cc(-c2ccccn2)c(N2CCOCC2)n1 returned ssDAF-12 act 2.2*, DAX1 inh-1 0.1, hgDAF-12 ag 6.2, hcDAF12 agonist 7.2*, DAX1 inh-2 0.8, LXRb hcDAF ctr 0.1 and hcDAF12 ag 3.7.
Cc1ccc(S(=O)(=O)n2ccc(-c3c(-c4ccc(F)cc4)noc3C)n2)cc1 was read as ssDAF-12 act -1.1, hgDAF-12 ag -0.3, hcDAF12 agonist -3.1 and DAX1 inh-2 -3.8.
COc1cccc2sc3cc(C#Cc4ccccn4)ccc3c(=O)c12 was read as ssDAF-12 act -1.2, DAX1 inh-1 -1.4, hgDAF-12 ag -2.8, hcDAF12 agonist -1.8 and DAX1 inh-2 0.3.
CCc1ccc(/C=C/C(=O)c2ccc(N3CCOCC3)cc2)cc1 was read as ssDAF-12 act -2.1, DAX1 inh-1 -2.3, hgDAF-12 ag 2.6, hcDAF12 agonist 6.8*, DAX1 inh-2 0.0, LXRb hcDAF ctr -0.3 and hcDAF12 ag 0.7.
Screening O=c1oc2ccccc2c(Nc2ccccc2O)c1[N+](=O)[O-] returned ssDAF-12 act -1.1, DAX1 inh-1 -0.1, hgDAF-12 ag -0.5, hcDAF12 agonist 1.1 and DAX1 inh-2 -0.3.
Cc1sc2c(c1C)C(=O)NC(c1ccccc1F)N2 (configuration not stated) was read as ssDAF-12 act 0.8, DAX1 inh-1 1.3, hgDAF-12 ag 4.0, hcDAF12 agonist 0.5 and DAX1 inh-2 0.5.
O=C(Nc1nnc(-c2ccccc2)s1)c1ccc(F)cc1 was read as ssDAF-12 act -1.1, DAX1 inh-1 0.0, hgDAF-12 ag 2.8, hcDAF12 agonist 6.7*, DAX1 inh-2 -0.2, LXRb hcDAF ctr 0.2 and hcDAF12 ag 2.1.
Cc1ccc2ccc(C3C(=O)c4ccccc4C3=O)nc2c1 was read as ssDAF-12 act 1.8*, DAX1 inh-1 0.7, hgDAF-12 ag 14.1*, hcDAF12 agonist 14.9*, DAX1 inh-2 2.6, LXRb hcDAF ctr 2.1 and hcDAF12 ag 19.0*.
For N/C(=N\C(=O)OCc1ccccc1)N(CC#CC1=CCCCC1)CC1CC1 the results were ssDAF-12 act -1.5, hgDAF-12 ag 4.4, hcDAF12 agonist 0.9 and DAX1 inh-2 -0.3.
Screening Cc1cc2nc(-c3ccccc3)c(CC3CCCCC3)n2c(C)c1Br returned ssDAF-12 act 0.9*, hgDAF-12 ag 3.8, hcDAF12 agonist 6.9*, DAX1 inh-2 3.5, LXRb hcDAF ctr -0.2 and hcDAF12 ag 2.9.
`Cc1ccc2c(c1)c1nnc(SCC(=O)NC3CC3)nc1n2C` gave ssDAF-12 act -0.8, DAX1 inh-1 0.0, hgDAF-12 ag 4.5, hcDAF12 agonist 2.1 and DAX1 inh-2 -0.4.
O=C1CCCC2=C1C(c1ccsc1)CC(=O)N2c1ccccc1F (configuration not stated) was read as ssDAF-12 act -1.2, DAX1 inh-1 0.1, hgDAF-12 ag -2.6, hcDAF12 agonist -0.6 and DAX1 inh-2 -0.2.

Screening data (PubChem)
